Tested on: FXR:RXRa (NR concentration 270 nM, RXRa partner concentration 90 nM)
Test: PBM binding z-score (relative to random genomic background probes); higher = stronger binding; sequences stand for … in GC…GCGATTGACAGCGTAGAATGAAGG
Summary of the method: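 Scanned fluorescence from custom Agilent 4×180K protein-binding microarrays was regression-normalized. Binding z-scores use random background probes as reference. Ligand-free nuclear receptor dimers were incubated on the arrays for 1 h and detected with antibodies against each partner (one per run).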

Sequence	PBM binding z-score
ATCGAAAGGTCGAAGGTGAGTATACCCACCCGAA	4.3
TCTTGTAGATCAATAGAGGTTACGAAAGTGCGCT	1.11
TCTTGTTGATCAAGCAGGTTAAGAAAGCCTGAGT	0.36
CGTCCTAGGTCAAGGTCAGTGAAAGAGACTCGAA	5.87
GGAACGAGTGCAAAGTTGATAGCATCTGTCGACG	0.106
TCTAGTTGGTCTCGGAGGTCACACACGACGGGTA	2.68
CTAACTAGGTCAGAACAGGACAGTGAAGGATGAT	1.45
TCTTGTAGATCAACAGGAGTTTAAGAAAGATCGA	-0.268
CGTCCACGGTCAATGCTAGGTCAGTGAAAGCATT	0.638
CCTTACGGGTCACTGACAGGTTAAAGCATTTGGA	5.65
CCTAGTTGGTCAGGAGGTAACACACCGGATATGA	0.273
ATAACGAGGGCAATGAGTTGATAGCACGGGTGGC	0.269
GCGACTGGGGCATAGCAGGTTACCATAAGGTTGG	0.397
TTACCAAGCTGAGCTGAGGTCGTTGATCCAACTC	0.0307
CGGCCAAGGTCAGAGAGGTCAGTGAATGCCGAGT	6.02
GGGACTGGGGCAAAGCAGGTTACCATAAGGTTGG	0.776
TCAGACAAGTGAAGGTAACTCAGGTACGCAGTCG	0.55
GCTTGTAGATCACGGTTAAGAAAGACTAAGCTAA	-0.132
GTTAGTTGGTCAGTAAAAGGTCACACACCGGTCG	3.73
TCATATAGGTAAACAGGTGAAAGTTCGTAAGTTA	1.01

Sequence	PBM binding z-score
ACTAGTTGGTCAGGTGAGGTCACACACAATTCGG	3.87
ATCGAAAGGTCGAAGGTGAGAATACCCACCCGAA	4.1
TCTTCTAGATCAAAGGTTAAGAAAGCCGAAGCCT	1.43
CCTTACGGGTCACGATGTTATAGCACGACGAGCG	5.82
GGAATGAGGGCAAAGTTGATAGCATCTGTCGACG	1.58
TCATATAGGTAATACAGGTGACAGTCGGCATCTA	1.08
CCTATTAGTTGACCATAAAGGCAACCGAAGCTCG	0.384
ATCTCTAGGTAAAGTTCCGTGAAAGATCGATAGA	0.524
CATCGGAGGACAACAGGAGGTCAGAGCTGCCAGA	1.42
CGTCAAAGTCCAACTAAGGTAACGTAAAGCACGC	0.904
TTGCCTAGGTCATTCAGGGGCCAGTATAGAAAGC	5.14
ATCTCTAGGTAAAGATAGTTCAGCGAATGCAAAT	0.212
ATCTCTAGGTAAGACTCAGTTCAGTGAAGAACGC	0.226
AAACCAAGGTGATCGTGAGGTCGTTGATACTAAC	1.87
GTACCAAGGTGAATAGATCGTTGATGAGTAGGCG	0.377
CCTCGGAGGACAACAGGAGCTCAGAGCTGCCAGA	-0.156
CAAGCTAGGTCACAGAGGTCAAAGTCCGTGCGTA	7.59
ACTTTTAGTTGACTTAGGGCAACCGATACGACGC	0.918
TCTATTAGTTGAAGGGTAACCGACGAGTCCGTTT	1.06

Source: the supplement of paper PMC6555819
